Measured values taken from publication PMC7862700, “An all-to-all approach to the identification of sequence-specific readers for epigenetic DNA modifications on cytosine”.

What was measured:
Test in all cases: DAPPL (digital affinity profiling via proximity ligation, sequencing); 10 mM Tris-HCl pH 7.5, 50 mM NaCl, 1 mM DTT, 4% glycerol, room temperature, 30 min; GST-TFs on glutathione beads, 16-mer random dsDNA library, 0.1% formaldehyde crosslink after washing; high values mean tight binding
Conditions in all cases: protein: recombinant; tags: N-terminal GST; dsDNA, one strand shown
FLI1 = molecular target: T1, FLI1 (Homo sapiens, UniProt Q01543 1-452)
T1 sequence: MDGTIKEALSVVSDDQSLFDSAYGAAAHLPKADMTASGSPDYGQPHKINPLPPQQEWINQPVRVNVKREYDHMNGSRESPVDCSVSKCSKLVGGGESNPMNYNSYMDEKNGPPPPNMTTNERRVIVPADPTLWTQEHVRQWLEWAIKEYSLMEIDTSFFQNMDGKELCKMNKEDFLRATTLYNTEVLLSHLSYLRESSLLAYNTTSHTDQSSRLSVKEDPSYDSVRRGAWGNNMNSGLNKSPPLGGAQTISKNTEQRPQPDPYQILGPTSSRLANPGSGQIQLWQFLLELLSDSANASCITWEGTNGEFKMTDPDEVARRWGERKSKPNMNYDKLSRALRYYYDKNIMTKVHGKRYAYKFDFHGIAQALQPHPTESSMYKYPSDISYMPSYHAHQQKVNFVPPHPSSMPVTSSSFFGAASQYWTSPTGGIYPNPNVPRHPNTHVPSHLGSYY
Procedure, shortened: (§1)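 In yeast, human transcription factors were expressed with a GST fusion, then pulled down on glutathione beads and given DNA barcodes. Pooled with a tag-only sample, they were exposed to 200 nmole of a 16-mer random double-stranded DNA library (Tris/NaCl/DTT/glycerol buffer, room temperature, 30 min), washed, crosslinked with 0.1% formaldehyde, proximity-ligated using BsaI/T4 ligase for 1 h at 37 °C, PCR-amplified and read on an Illumina NextSeq500. Each hexamer's frequency of reads for a factor, divided by the matching frequency for the tag-only sample, gives the binding signal.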

ELK1 = molecular target: T2, ELK1 (Homo sapiens, UniProt P19419 1-428)
T2 sequence: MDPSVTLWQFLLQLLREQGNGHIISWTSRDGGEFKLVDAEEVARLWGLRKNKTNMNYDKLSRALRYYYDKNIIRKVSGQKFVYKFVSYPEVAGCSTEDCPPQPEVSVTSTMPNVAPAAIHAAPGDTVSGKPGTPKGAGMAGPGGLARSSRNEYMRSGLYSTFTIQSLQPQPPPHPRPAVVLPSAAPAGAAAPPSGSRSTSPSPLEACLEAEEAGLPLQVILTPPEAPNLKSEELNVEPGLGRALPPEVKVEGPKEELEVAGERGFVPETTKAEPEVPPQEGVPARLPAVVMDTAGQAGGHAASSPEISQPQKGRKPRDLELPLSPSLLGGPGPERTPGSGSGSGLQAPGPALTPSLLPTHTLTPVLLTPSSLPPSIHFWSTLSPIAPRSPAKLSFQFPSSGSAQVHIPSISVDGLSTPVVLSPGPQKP
Procedure, shortened: as §1

GABPA = molecular target: T3, GABPA (Homo sapiens, UniProt Q06546 1-454)
T3 sequence: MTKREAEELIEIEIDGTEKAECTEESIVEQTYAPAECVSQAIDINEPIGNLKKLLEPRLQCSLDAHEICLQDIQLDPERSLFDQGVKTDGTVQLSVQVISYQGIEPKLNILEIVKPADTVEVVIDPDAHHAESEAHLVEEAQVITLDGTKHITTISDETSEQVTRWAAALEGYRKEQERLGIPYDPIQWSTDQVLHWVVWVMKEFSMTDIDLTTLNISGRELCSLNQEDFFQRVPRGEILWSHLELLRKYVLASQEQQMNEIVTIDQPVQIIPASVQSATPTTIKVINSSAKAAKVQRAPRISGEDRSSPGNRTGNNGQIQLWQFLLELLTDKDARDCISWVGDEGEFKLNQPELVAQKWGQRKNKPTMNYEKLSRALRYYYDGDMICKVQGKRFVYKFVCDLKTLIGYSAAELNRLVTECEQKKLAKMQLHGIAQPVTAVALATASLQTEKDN
Procedure, shortened: as §1

ERG = molecular target: T4, ERG (Homo sapiens, UniProt P11308 1-479)
T4 sequence: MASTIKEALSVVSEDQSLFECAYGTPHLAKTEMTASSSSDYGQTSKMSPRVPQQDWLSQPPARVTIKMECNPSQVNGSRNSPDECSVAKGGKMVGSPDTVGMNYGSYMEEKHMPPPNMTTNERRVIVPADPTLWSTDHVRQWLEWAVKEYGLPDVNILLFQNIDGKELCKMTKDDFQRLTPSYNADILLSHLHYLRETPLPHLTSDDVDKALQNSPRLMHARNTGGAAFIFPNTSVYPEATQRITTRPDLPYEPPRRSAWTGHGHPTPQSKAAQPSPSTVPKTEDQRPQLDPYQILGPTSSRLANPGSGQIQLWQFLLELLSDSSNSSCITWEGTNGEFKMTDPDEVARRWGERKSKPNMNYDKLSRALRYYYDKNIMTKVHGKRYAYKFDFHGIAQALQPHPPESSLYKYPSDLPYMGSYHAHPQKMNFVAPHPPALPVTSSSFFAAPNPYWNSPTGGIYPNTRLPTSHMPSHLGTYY
Procedure, shortened: as §1

ELF1 = ELF1 (Homo sapiens, UniProt P32519 1-619)
ELF1, sequence (P32519 whole entry): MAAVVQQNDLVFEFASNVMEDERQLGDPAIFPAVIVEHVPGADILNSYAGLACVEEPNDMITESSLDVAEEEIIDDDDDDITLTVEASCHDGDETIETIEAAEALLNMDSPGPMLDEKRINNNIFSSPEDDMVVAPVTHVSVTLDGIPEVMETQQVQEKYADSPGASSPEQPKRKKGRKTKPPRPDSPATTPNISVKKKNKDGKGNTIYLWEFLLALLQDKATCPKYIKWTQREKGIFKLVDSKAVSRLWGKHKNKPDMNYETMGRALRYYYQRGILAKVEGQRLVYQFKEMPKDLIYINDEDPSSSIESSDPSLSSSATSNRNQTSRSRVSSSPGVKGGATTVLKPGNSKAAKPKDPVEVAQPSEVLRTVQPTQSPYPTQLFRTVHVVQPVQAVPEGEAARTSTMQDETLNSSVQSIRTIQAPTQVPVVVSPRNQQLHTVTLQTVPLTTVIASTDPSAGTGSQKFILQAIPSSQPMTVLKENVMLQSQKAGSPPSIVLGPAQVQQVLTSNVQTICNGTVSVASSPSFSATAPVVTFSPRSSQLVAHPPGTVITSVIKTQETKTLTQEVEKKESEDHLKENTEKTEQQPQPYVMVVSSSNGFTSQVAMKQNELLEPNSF
Procedure, shortened: as §1

EHF = molecular target: T5, EHF (Homo sapiens, UniProt Q9NZC4 1-300)
T5 sequence: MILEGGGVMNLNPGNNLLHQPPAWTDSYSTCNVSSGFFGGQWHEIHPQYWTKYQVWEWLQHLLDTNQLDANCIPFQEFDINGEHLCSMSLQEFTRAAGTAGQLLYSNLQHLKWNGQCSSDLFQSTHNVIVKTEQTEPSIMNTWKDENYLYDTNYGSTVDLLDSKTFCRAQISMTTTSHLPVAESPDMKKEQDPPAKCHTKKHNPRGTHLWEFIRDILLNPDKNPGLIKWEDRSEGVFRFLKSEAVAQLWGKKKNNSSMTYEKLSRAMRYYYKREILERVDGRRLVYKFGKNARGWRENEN
Procedure, shortened: as §1

SPI1 = SPI1 (Homo sapiens, UniProt P17947 1-270)
Procedure, shortened: as §1

SPIB = SPIB (Homo sapiens, UniProt Q01892 1-262)
SPIB, sequence (Q01892 whole entry): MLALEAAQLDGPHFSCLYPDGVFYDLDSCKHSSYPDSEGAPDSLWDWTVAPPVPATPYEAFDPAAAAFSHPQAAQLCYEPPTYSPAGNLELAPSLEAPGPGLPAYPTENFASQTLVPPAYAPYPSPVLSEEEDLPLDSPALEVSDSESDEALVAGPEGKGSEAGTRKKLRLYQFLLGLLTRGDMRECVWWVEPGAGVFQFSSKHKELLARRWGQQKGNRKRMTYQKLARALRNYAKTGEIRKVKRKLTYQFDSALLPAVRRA
Procedure, shortened: as §1

ELK3 = molecular target: T6, ELK3 (Homo sapiens, UniProt P41970 1-407)
T6 sequence: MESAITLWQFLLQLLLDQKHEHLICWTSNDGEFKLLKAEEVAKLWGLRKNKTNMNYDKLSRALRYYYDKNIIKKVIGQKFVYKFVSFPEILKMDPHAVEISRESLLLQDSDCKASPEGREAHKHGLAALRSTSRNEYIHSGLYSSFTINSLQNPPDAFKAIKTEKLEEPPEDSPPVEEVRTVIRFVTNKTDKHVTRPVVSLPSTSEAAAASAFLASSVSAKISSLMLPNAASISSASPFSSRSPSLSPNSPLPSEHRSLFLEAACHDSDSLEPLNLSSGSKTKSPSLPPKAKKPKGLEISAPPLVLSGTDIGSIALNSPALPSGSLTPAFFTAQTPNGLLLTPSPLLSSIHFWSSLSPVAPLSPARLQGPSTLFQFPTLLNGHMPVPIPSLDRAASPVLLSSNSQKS
Procedure, shortened: as §1

Question: AAATAA was tested. Which binding signal (FLI1) did it give?
Answer: 1.27 fold enrichment (6-mer frequency, TF over GST control)

Question: And the binding signal (ELK1)?
Answer: 1.32 fold enrichment (6-mer frequency, TF over GST control)

Question: And the binding signal (GABPA)?
Answer: 1.33 fold enrichment (6-mer frequency, TF over GST control)

Question: And the binding signal (ERG)?
Answer: 1.37 fold enrichment (6-mer frequency, TF over GST control)

Question: What about the binding signal (ELF1) of the same sequence?
Answer: 1.33 fold enrichment (6-mer frequency, TF over GST control)

Question: What about the binding signal (EHF) of the same sequence?
Answer: 1.29 fold enrichment (6-mer frequency, TF over GST control)

Question: And the binding signal (SPI1)?
Answer: 1.32 fold enrichment (6-mer frequency, TF over GST control)

Question: And the binding signal (SPIB)?
Answer: 1.39 fold enrichment (6-mer frequency, TF over GST control)

Question: What about the binding signal (ELK3) of the same sequence?
Answer: 1.33 fold enrichment (6-mer frequency, TF over GST control)
